According to PubChem BioAssay (Tox21):
Inconclusive results are not listed. Calls of active or inactive are those of the source. Unless noted, the call rests on the fitted dose curve; in most records, active means well fitted curve in the direction sought with a large enough effect in the repeat runs; inconclusive means weak or mixed curves; inactive means no such curve, though single readings can be large; an effect the other way counts as inactive or inconclusive.

Columns and labels:
[1] = qHTS assay to identify small molecule agonists of the sonic hedgehog signaling (Shh) pathway - cell viability counter screen (AID 1259366); further: nearly all actives have a fitted effect of over 50% in size
Summary of the method: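 Compounds in DMSO were pin-transferred onto 3T3 Gli1-Luc cells that had settled 4hr; plates then stood 24hr at 37C and 5% CO2. One hour before the end, CellTiter-Fluor was added and fluorescence recorded.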

[2] = qHTS assay to identify small molecule antagonists of the sonic hedgehog signaling (Shh) pathway - cell viability counter screen (AID 1259367); further: nearly all actives have a fitted effect of over 55% in size
Summary of the method: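 Using CellTiter-Fluor, viability of Gli1-Luc reporter 3T3 cells is read by fluorescence in the wells used for the Shh luciferase assay. Treatment lasts 23 hr with conditioned medium, then reagent 1 hr at 37C.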

[3] = qHTS assay to identify small molecule agonists of the sonic hedgehog signaling (Shh) pathway (AID 1259368; calls by dose curve; further: series mostly up to about 92 µM; nearly all actives have a fitted effect of over 15% in size)
Summary of the method: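 NIH/3T3-derived 3T3Gli1-Luc cells carrying a stably integrated Gli1 response element–firefly luciferase reporter were plated, left 4 hr at 37 C, then given compounds in DMSO for 24 hr. Luminescence was read 30 min after adding luciferase reagent.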

[4] = molecular target: Estrogen receptor beta (Homo sapiens) (UniProt Q92731); experiment: qHTS assay to identify small molecule agonists of the estrogen receptor beta (ER-beta) signaling pathway (AID 1259377; active means well fitted activation curve with a large enough effect in the signal ratio in the repeat runs, not every such curve was filed as active; the % refers to the signal ratio)
Summary of the method: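 qHTS in ER-beta-UAS-bla HEK293T cells: 6 hr settling, then 16 hr compound at 37C, then LiveBLAzer substrate 2 h at RT before fluorescence reading.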

[5] = qHTS assay to identify small molecule agonists of the androgen receptor (AR) signaling pathway in the presence of an antagonist - cell viability counter screen (AID 1259379); further: series mostly up to about 92 µM; nearly all actives have a fitted effect of over 25% in size
Summary of the method: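 MDA-kb2 human breast carcinoma cells (stable MMTV-luciferase, AR/GR responsive) were seeded 3,000 cells/well, pre-incubated 5 hr at 37C without CO2, then given 3.0uM nilutamide and compounds at 15 concentrations for 16 hr. Viability was read by CellTiter-Fluor fluorescence.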

[6] = qHTS assay to identify small molecule agonists of the estrogen receptor beta (ER-beta) signaling pathway - cell viability counter screen (AID 1259380); further: nearly all actives have a fitted effect of over 30% in size; further: potency means the concentration at half of the fitted maximal effect
Summary of the method: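 ER-beta-UAS-bla HEK293T cells in medium with 2% charcoal-stripped FBS were preincubated 6 hr at 37C, dosed with compound in DMSO for 16 hr, then after the bla read, CellTiter-Glo was added for 30 min at room temperature; luminescence recorded.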

[7] = molecular target: Androgen receptor (Homo sapiens) (UniProt P10275); experiment: qHTS assay to identify small molecule agonists of the androgen receptor (AR) signaling pathway in the presence of an antagonist (AID 1259381; calls by dose curve; further: nearly all actives have a fitted effect of over 15% in size)
Summary of the method: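 MDA-kb2 human breast carcinoma cells carrying an MMTV-luciferase reporter (AR- and GR-responsive) were treated with compounds at 15 concentrations plus 3.0uM final nilutamide for 16hr at 37C without CO2; luminescence was read after ONE-Glo addition.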

[8] = qHTS assay to identify small molecule antagonists of the estrogen receptor beta (ER-beta) signaling pathway - cell viability counter screen (AID 1259382);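 further: HEK293T cells carrying ER-beta-UAS-bla reporter stimulated with estradiol; series mostly up to about 92 µM; nearly all actives have a fitted effect of over 55% in size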
Summary of the method: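 ER-beta-UAS-bla HEK293T cells (2,000/well, 2% charcoal-stripped FBS) were pre-incubated 6 hr at 37C, then given compound plus 1nM final 17-beta-estradiol for 16 hr. Viability was read in the same wells by CellTiter-Glo luminescence after 30 min at room temperature.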

[9] = molecular target: Estrogen receptor beta (Homo sapiens) (UniProt Q92731); experiment: qHTS assay to identify small molecule antagonists of the estrogen receptor beta (ER-beta) signaling pathway (AID 1259378; active means well fitted inhibition curve with a large enough effect in the signal ratio in the repeat runs, not every such curve was filed as active; the % refers to the signal ratio)
Summary of the method: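 Antagonist mode: compounds added to beta-lactamase reporter HEK293T ER-beta-UAS cells stimulated with E2 (1nM final), 16 hr at 37C. LiveBLAzer B/G FRET substrate, 2 hours room temperature, fluorescence read-out.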
On the % scale 0 is the no-effect control and ±100 the full control effect.

Sequence of Estrogen receptor beta (Homo sapiens) (Q92731 whole entry, looked up): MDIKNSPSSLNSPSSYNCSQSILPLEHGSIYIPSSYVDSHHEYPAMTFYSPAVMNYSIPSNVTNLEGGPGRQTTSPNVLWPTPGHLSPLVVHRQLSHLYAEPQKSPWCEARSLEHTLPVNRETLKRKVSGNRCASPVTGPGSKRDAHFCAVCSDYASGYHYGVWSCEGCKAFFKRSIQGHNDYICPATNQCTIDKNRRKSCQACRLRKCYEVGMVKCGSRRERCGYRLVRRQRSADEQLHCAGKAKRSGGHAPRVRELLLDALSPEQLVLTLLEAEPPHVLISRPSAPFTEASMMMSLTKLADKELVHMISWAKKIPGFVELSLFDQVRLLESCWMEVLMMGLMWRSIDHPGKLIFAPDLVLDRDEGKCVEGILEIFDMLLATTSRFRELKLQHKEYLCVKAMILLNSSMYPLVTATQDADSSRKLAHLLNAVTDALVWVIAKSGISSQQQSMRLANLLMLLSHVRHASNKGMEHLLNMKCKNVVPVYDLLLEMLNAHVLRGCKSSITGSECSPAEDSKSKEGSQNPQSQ
Sequence of Androgen receptor (Homo sapiens) (P10275 whole entry, looked up): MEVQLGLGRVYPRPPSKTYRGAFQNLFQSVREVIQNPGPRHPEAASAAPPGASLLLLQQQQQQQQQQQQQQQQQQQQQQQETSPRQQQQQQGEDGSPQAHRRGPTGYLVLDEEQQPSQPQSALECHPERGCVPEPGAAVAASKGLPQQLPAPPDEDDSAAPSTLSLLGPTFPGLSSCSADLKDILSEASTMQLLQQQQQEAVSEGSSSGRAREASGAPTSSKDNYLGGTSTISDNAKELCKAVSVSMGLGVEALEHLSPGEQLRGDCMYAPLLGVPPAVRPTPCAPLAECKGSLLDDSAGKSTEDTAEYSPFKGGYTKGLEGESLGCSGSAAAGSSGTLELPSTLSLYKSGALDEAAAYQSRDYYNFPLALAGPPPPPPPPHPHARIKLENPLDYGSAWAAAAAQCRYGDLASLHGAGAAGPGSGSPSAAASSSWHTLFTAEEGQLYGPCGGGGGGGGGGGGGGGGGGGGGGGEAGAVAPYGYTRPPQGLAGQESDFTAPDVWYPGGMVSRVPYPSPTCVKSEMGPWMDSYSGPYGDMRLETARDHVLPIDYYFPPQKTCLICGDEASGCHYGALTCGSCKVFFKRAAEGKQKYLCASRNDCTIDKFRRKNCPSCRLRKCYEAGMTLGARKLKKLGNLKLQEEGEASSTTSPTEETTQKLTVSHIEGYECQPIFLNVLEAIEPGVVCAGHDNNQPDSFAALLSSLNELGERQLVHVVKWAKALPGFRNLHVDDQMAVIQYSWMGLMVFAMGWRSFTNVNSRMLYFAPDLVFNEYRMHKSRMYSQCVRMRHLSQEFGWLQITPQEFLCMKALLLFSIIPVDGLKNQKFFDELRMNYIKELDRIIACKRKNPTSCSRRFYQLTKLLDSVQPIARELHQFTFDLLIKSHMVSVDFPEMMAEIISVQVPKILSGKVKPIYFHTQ

C[C@@H](CN1CC(=O)NC(=O)C1)N1CC(=O)NC(=O)C1
inactive: outcome [1] | outcome [2] | outcome [3] | Potency [4] | outcome [5] | Potency [6] | outcome [7]

CC(C)(C)C(=O)NCCCC(=O)O
inactive: outcome [1] | outcome [2] | outcome [3] | outcome [5] | Potency [6]

CCCCCCCCCCCCCCCC/C=C/C1CC(=O)OC1=O (stereo not given)
inactive: outcome [1] | outcome [2] | outcome [3] | Potency [4] | outcome [5] | Potency [6] | outcome [8]

N=C(N)N1CCc2ccccc2C1
inactive: viability change, negative = cytotoxic [1] 2.39% [at 8.39 µM] | viability change, negative = cytotoxic [2] 3.14% [at 8.39 µM] | activity change [3] 0.863% [at 8.39 µM] | activity change, negative = cytotoxicity [5] 0.84% [at 8.39 µM] | activity change, negative = cytotoxicity [6] 1.92% [at 8.39 µM] | activity change, negative = cytotoxicity [8] 8.18% [at 8.39 µM]

Nc1nc(Cl)cc(Cl)n1
inactive: outcome [1] | outcome [2] | outcome [3] | Potency [4] | outcome [9] | outcome [5] | Potency [6] | outcome [8]

N#Cc1cc(NC(=O)C(=O)O)c(Cl)c(NC(=O)C(=O)O)c1
inactive: outcome [1] | outcome [2] | outcome [3] | outcome [5] | outcome [7] | outcome [8]

Cc1cc2c(cc1CC(=O)c1sccc1S(=O)(=O)Nc1onc(C)c1Cl)OCO2
inactive: outcome [1] | outcome [2] | outcome [3] | outcome [9] | outcome [5]

Cc1ccc2ccccc2n1
inactive: outcome [1] | outcome [2] | outcome [3] | Potency [4] | outcome [9] | outcome [5] | Potency [6] | outcome [8]

CNC(C)=O
inactive: outcome [1] | outcome [2] | outcome [3] | Potency [4] | outcome [9] | outcome [5] | Potency [6] | outcome [8]

CN(C)CCC[C@@]1(c2ccc(F)cc2)OCc2cc(C#N)ccc21
inactive: outcome [1] | outcome [2] | outcome [3] | outcome [5]
active: Potency [6] 2.98 µM

CCCCC(CC)CCC(CC(C)C)OS(=O)(=O)O (stereo not given)
inactive: outcome [1] | outcome [2] | outcome [3] | Potency [4] | outcome [5] | Potency [6] | outcome [8]

Cc1ccc(S(=O)(=O)NC(=O)NN2CC3CCCC3C2)cc1 (stereo not given)
inactive: outcome [1] | outcome [2] | outcome [3] | outcome [5] | Potency [6] | outcome [8]

O=c1c(O)c(O)c1=O
inactive: outcome [1] | outcome [2] | outcome [3] | outcome [5] | Potency [6] | outcome [8]

COC(=O)c1c(C)cc(O)c(C)c1O
inactive: outcome [1] | outcome [2] | outcome [3] | Potency [4] | outcome [9] | outcome [5] | Potency [6] | outcome [8]

CCCC(=O)CC
inactive: outcome [1] | outcome [2] | outcome [3] | Potency [4] | outcome [5] | Potency [6] | outcome [8]

CC(=O)SC[C@@H](C)C(=O)N1CCC[C@H]1C(=O)N[C@@H](Cc1ccccc1)C(=O)O
inactive: outcome [1] | outcome [2] | outcome [3] | outcome [5] | Potency [6] | outcome [8]

O=C1Nc2ccccc2C1=O
inactive: outcome [1] | outcome [2] | outcome [3] | Potency [4] | outcome [9] | outcome [5] | outcome [8]

CCC(C)c1nccnc1OC (stereo not given)
inactive: outcome [1] | outcome [2] | outcome [3] | Potency [4] | outcome [9] | outcome [5] | Potency [6] | outcome [8]

N=C(N)S(=O)O
inactive: outcome [1] | outcome [2] | outcome [3] | outcome [5] | Potency [6] | outcome [8]

CCOCCOCCOC(C)=O
inactive: outcome [1] | outcome [2] | outcome [3] | Potency [4] | outcome [5] | Potency [6] | outcome [8]

COC(=O)N/N=C/c1c[n+]([O-])c2ccccc2[n+]1[O-]
inactive: outcome [1] | outcome [2] | outcome [3] | outcome [5] | Potency [6] | outcome [8]

CCOc1ccccc1OCCN[C@H](C)Cc1ccc(OC)c(S(N)(=O)=O)c1
inactive: outcome [1] | outcome [2] | outcome [3] | Potency [4] | outcome [9] | outcome [5] | outcome [8]

CC(C)(O)c1ccc(C(C)(C)O)cc1
inactive: outcome [1] | outcome [2] | outcome [3] | outcome [5] | Potency [6] | outcome [8]

CN(C)CCCN(C)C
inactive: viability change, negative = cytotoxic [1] -8.84% [at 8.39 µM] | viability change, negative = cytotoxic [2] 4.7% [at 8.39 µM] | activity change [3] 0.31% [at 8.39 µM] | activation [4] -0.616% [at 8.39 µM] | activity, negative = inhibition [9] 14.4% [at 8.39 µM] | activity change, negative = cytotoxicity [5] 4.3% [at 8.39 µM] | activity change, negative = cytotoxicity [6] 5.46% [at 8.39 µM] | activity change, negative = cytotoxicity [8] -0.979% [at 8.39 µM]

CC(=O)OC/C=C(/C)CCC=C(C)C
inactive: outcome [1] | outcome [2] | outcome [3] | outcome [5] | Potency [6] | outcome [8]

CC(=O)Oc1ccc(C(C)=O)cc1
inactive: outcome [1] | outcome [2] | outcome [3] | outcome [5] | Potency [6] | outcome [8]

CCCOc1ccc(C(=O)OCCN(CC)CC)cc1N
inactive: outcome [1] | outcome [2] | outcome [3] | Potency [4] | outcome [9] | outcome [5] | Potency [6] | outcome [8]
